# TIM10 inh = inhibits growth of TIM10 yeast strain. S. cerevisiae TIM10 strain growth, BacTiter-Glo luminescence, 24 h. inhibition, % at 10 µM. 1.4% of 330,000 active. AID 463195;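 active = inhibition of 40% or more at the single tested concentration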;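 note: wild-type TIM10 isogenic control strain grown at permissive 25 °C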
# tim23-1 inh = tim23-1 yeast growth inhibition. S. cerevisiae tim23-1 growth, BacTiter-Glo luminescence, 24 h. inhibition, % at 20 µM. 1.3% of 330,000 active;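 active = growth inhibition of the mutant yeast at or above 50%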;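 note: temperature-sensitive mutant grown at 25 °C; plate controls were DMSO-treated mutant yeast for no effect and medium wells lacking yeast for full effect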
# Mot1-301 SUMO = blocks SUMOylation pathway, rescuing yeast Mot1-301 growth; S. cerevisiae Mot1-301 growth rescue, ATP luminescence, 38.5C; percent above DMSO median, 100 means doubled; growth rescue, % at 18.8 µM; 1% of 320,000 active;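 active = every valid replicate shows activation above 250% relative to neutral control wells; inactive = the rest, any valid replicate at or below 250%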;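 note: OY570 slx delta 5 strain wells were the positive control but not used for scaling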
# PfHsp90 set2 = inhibits growth of yeast expressing Plasmodium falciparum Hsp90. S. cerevisiae expressing PfHsp90, BacTiter-Glo ATP, 48 h; yeast lacking PDR1 and PDR3 efflux regulators. inhibition, % at 9.4 µM. 0.32% of 310,000 active. AID 504621;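 active = every replicate shows inhibition above about 80%, whatever the replicate mean, limit read from the data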;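 note: 0% = DMSO neutral controls and 100% = 20 µM radicicol positive controls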
# tim10-1 inh = inhibits growth of tim10-1 mutant yeast; 2.2% of 330,000 active; S. cerevisiae tim10-1 ts strain growth, BacTiter-Glo, 24 h; inhibition, % at 20 µM;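 active = inhibition of at least 40%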;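 note: mutant grown at 25 °C; 0% = DMSO wells with yeast and 100% = wells holding no yeast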
# * hit, by the source's call; · = no result shown. Most compounds without a hit are left out; they make up all but 4.4% or so of the library.
SMILES,TIM10 inh,tim23-1 inh,Mot1-301 SUMO,PfHsp90 set2,tim10-1 inh
Oc1ccc(N=Nc2nc(-c3ccccc3)c(-c3ccccc3)[nH]2)cc1,22,32,-3,100*,10
CCOc1ccc(CCNC(=O)COC(=O)c2ccc(OC)c(OC)c2OC)cc1OCC,3,15,6,·,27
COc1cc(C(=O)COC(=O)CNC(=O)C2CCCCC2)cc(OC)c1OC,-10,12,270*,14,5
CCN(CC)c1ccc(C(=C2C=CC(=[N+](CC)CC)C=C2)c2ccc(N(CC)CC)cc2)cc1,·,·,·,136*,·
O=C(Nc1ncccn1)c1cc([N+](=O)[O-])cc([N+](=O)[O-])c1,-14,28,9,-7,22
C=CCNC(=O)CSc1nnc(-c2ccc(S(=O)(=O)N3CCCC3)cc2)n1C,-5,7,-21,15,-4
CCCCCCCCC(=O)NNC(=O)c1c(O)c2ccccc2n(CCC)c1=O,10,34,312*,3,8
CCc1ccc([C@@H]2CC=C(C(=O)O)[C@H](c3ccc(Br)cc3)N2S(=O)(=O)c2ccc(C)cc2)cc1,10,33,300*,-25,16
COc1cc(/C=N/O)cc(Cl)c1OC,-11,-4,328*,7,7
COc1ccc2c(C)nc(N/C(N)=N/S(=O)(=O)c3ccc(C)cc3)nc2c1,13,32,-13,10,30
O=C1c2ccccc2C(=O)N1CC1CCCO1 (centres undefined),-3,-7,368,-5,-18
Oc1ccc2oc3c(c2c1/C=N/n1cnnc1)CCCC3,10,9,-14,7,27
CCc1ccc(NCc2ccc(OC)c(Cn3ccnc3)c2)cc1,1,-214,341*,10,-87
COc1nc(Nc2ccc(O)cc2)nc(OC(C(F)(F)F)C(F)(F)F)n1,17,15,1,·,11
COc1cccc(CNS(=O)(=O)c2cc3c4c(c2)CCN4C(=O)CC3)c1,-3,2,1,·,-5
Cc1cccc[n+]1CC(=O)/C=C1\N(C)c2ccccc2C1(C)C,19,14,5,-18,13
O=C(O)c1cccc2c1Cc1cc([N+](=O)[O-])ccc1-2,·,·,·,115*,·
COc1cccc(N2CCN(C(=O)CCNS(=O)(=O)c3ccc(F)c(F)c3)CC2)c1,10,16,29,·,7
CC1=NN(c2nc(-c3ccc(C)cc3)cs2)C(=O)C1N=Nc1ccc(C(N)=O)cc1 (centres undefined),·,·,441*,-7,·
O=C(COc1ccc2cc(-c3ccccc3)c(=O)oc2c1)NCC1CCC(C(=O)O)CC1 (centres undefined),-7,-14,988*,-12,-15
COc1ccc2nc(C)cc(NCc3ccc(F)cc3)c2c1,-5,14,15,12,15
O=C1C2C3C=CC(CNS(=O)(=O)c4ccccc4[N+](=O)[O-])(O3)C2C(=O)N1c1ccccc1 (centres undefined),10,5,51,111*,22
Cc1ccc(OCc2cc(C(=O)N3CCC(c4ccccc4Cl)C3)no2)cc1C (centres undefined),-6,3,-4,-18,10
COc1ccc(CNC(=O)CCC2N=C3c4ccccc4N=C(SCC(=O)NCC4CCCO4)N3C2=O)cc1 (centres undefined),-1,-1,7,17,1
S=C(NCCN1CCCCC1)Nc1ccc(Br)cc1,4,8,348*,-30,0
SMILES,TIM10 inh,tim23-1 inh,Mot1-301 SUMO,PfHsp90 set2,tim10-1 inh
N#CCc1nn(-c2ccccc2)c(N)c1C#N,-8,3,-5,16,-5
COc1cc(C=O)ccc1Oc1nc(Nc2ccc(F)cc2F)nc(N2CCOCC2)n1,11,31,334*,-6,31
CN(C)CCNc1nc(S(=O)(=O)c2ccccc2)c(Cl)s1,-1,2,355*,10,7
COc1ccc(-c2ccc(-c3cc(=O)oc4c(C(C)C)ccc(C)c34)cc2)cc1,14,28,·,-11,14
Cc1[nH][nH]c(=O)c1C(c1ccc(-c2cccc(C(=O)O)c2)o1)c1c(C)[nH][nH]c1=O,6,12,-3,26,8
Clc1ccccc1-c1ccc2ncnc(NCc3ccc4c(c3)OCO4)c2c1,-12,25,629*,-1,-11
CCCC(=O)NC1=C(Cl)C(=O)c2ccccc2C1=O,·,·,·,146*,·
CCOC(=O)n1c(=O)n(Cc2ccccc2C)c2ccccc21,12,41,-21,0,30
COC(=O)c1c(C)[nH]c(C(=O)OCC(=O)c2ccc(C)s2)c1C,9,5,13,9,-14
CCNS(=O)(=O)c1ccc(OC)c(C(=O)NC2CCCCC2)c1,-15,1,323*,-17,4
CC(O)CC(C(=O)NNc1ccccc1)C(=O)NNc1ccccc1 (centres undefined),-101,-3,606*,20,-5
Cc1csc(=O)n1CC(=O)Nc1nc2ccccc2s1,6,21,321*,15,2
Cc1ccccc1CSCCNC(=O)CCSc1ccccc1,5,28,322*,-14,37
CC(C(=O)N(C)C1CCCCC1)N1CCC(C(N)=O)CC1 (centres undefined),-21,2,-17,0,-4
COc1ccc(OC)c(CCNC(=O)CC2(CC3=NS(=O)(=O)c4ccccc4N3)CCCC2)c1,6,5,387,20,22
CCn1cc(C(=O)N2CCCC2)c(=O)c2cc(S(=O)(=O)N3CC(C)CC(C)C3)ccc21 (centres undefined),5,-6,303*,-8,2
COc1ccccc1-n1cccc1C=O,6,-10,659*,20,3
Cc1cc(C)c(S(=O)(=O)NCC23C=CC(O2)C2C(=O)N(c4ccccc4)C(=O)C23)c(C)c1 (centres undefined),25,22,3,104*,31
OC(Cn1cncn1)(c1ccc(F)cc1)c1ccc(Cl)cc1 (centres undefined),-60,-342,28,94*,-175
Clc1ccc2c(c1)C(C1=NCCN1)c1ccccc1CS2 (centres undefined),6,2,2,-2,-15
Cc1ccc(N(C(=O)c2csnn2)C(C(=O)NC2CCCCC2)c2ccncc2)cc1 (centres undefined),-17,6,0,-16,8
Cc1ccc(NC(=O)/C=C/c2cccc(C(F)(F)F)c2)cc1,-5,-5,15,-17,-27
Cc1ccc2nc(CCl)[n+]([O-])c(-c3ccccc3)c2c1,13,14,127,7,10

# Source: PubChem BioAssay (several laboratories)
